# Screens deposited in PubChem BioAssay by National Center for Advancing Translational Sciences (NCATS).
# Only some compounds are listed: those with a hit (about 1.2% of all), similar ones and a draw of the others.
# RGS12 GoLoco inh – qHTS Assay for Inhibitors of RGS12 GoLoco Motif Activity (Red Fluorophore); Guanine nucleotide-binding protein G(i) subunit alpha-1 (Homo sapiens), P63096; Gai1:RGS12 GoLoco peptide FP, rhodamine, 10 min; Potency, µM (top dose mostly 61.6 µM), for inactives: at the top dose activity, negative = inhibition, usual class: inhibitors; 230,000 tested, 0.44% active; active = well fitted inhibition curve with a large enough effect, not every such curve was filed as active; inactive = no such curve, though single readings can be large or run the other way; note: % is set by controls: 0 for no effect and ±100 for the full control effect; nearly all actives have a fitted effect of over 30% in size
# Target sequence (P63096 whole entry, looked up): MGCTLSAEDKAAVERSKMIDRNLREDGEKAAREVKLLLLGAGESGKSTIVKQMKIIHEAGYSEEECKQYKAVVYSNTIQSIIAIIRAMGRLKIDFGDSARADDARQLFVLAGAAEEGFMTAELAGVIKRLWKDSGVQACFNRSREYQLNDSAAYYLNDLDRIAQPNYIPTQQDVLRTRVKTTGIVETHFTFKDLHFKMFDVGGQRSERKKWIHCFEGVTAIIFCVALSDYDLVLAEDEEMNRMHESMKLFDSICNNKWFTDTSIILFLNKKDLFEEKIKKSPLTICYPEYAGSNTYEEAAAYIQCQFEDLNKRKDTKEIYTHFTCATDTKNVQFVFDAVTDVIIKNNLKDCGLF
# Anesthetic bind – qHTS Assay for Identification of Novel General Anesthetics; apoferritin/1-aminoanthracene competitive binding, fluorescence; 350,000 tested, 0.074% active; Ferritin light chain (Equus caballus), P02791; Potency, µM (doses to about 77.5 µM), inactives show at the top dose activity change, negative = displacement, hits mostly inhibitors; note: % is set by controls: 0 for no effect and ±100 for the full control effect; nearly all actives have a fitted effect of over 20% in size
# Target sequence (P02791 2-175 limits assumed): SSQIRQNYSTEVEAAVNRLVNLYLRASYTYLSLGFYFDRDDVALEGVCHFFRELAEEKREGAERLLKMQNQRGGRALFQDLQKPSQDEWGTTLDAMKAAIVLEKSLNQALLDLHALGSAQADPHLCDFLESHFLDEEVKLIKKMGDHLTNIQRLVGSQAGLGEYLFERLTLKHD
#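 Concentration-response curves derived by four-parameter Hill fitting of normalized fluorescence, where compounds displaced 1-AMA from 10 uM horse apoferritin following a brief 10 min room-temperature incubation; propofol titration acted as positive control.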
# BRCA1 expr act – qHTS Assay to Identify Small Molecule Activators of BRCA1 Expression. MCF7-BRCA1-FFLuc reporter, luminescence, 48 h; response scale: scaled: vehicle 0%, 10 µM genistein 100%. Potency, µM (series often up to 46.1 µM), for inactives: at the highest dose activation, actives largely listed as activators. 380,000 tested, 1.1% active. AID 624202, 2012; note: nearly all actives have a fitted effect of over 80% in size
#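 Quantitative HTS in MCF7 cells stably reporting BRCA1 expression via firefly luciferase. Compound treatment lasts 48 h at 37 °C in phenol-red free MEM. Activation is expressed relative to genistein at 10 microM and DMSO.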
# ERG-DNA inh – qHTS for Small Molecule Inhibitors of the ERG Ets/DNA interaction. Potency, µM (doses to about 76.9 µM), for inactives: at the highest dose FP activity, negative = inhibition, actives largely listed as inhibitors. fluorescence polarization, His-ERG Ets domain / labelled DNA. AID 624246, 2012. 370,000 tested, 0.028% active; active = well fitted inhibition curve with a large enough effect in the polarisation, with a control signal flat; inconclusive = small, poorly fitted or top-dose-only effect, or effect the other way, or a change in a side signal; inactive = no such curve, though single readings can be large or run the other way; the % refers to the polarisation;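 note: polarization taken with two DNA probes labelled with fluorescein and Texas red; % of control where 0% means no effect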
#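 His-tagged ERG Ets domain (1 uM in the protein solution; 300mM KCl, 50mM Tris-HCl, 1mM EDTA, 1mM DTT, pH 7.5) received compound, then a probe mix of 5 nM fluorescein-DNA and 100nM Texas-615-DNA. Fluorescence polarization was read for both dyes.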
# Numbers without * were called inactive; ? = inconclusive; . = not tested or not shown; [ ] = remark or other dose. Unless noted, calls come from the whole dose curve; as a rule, active = well fitted curve in the direction sought with a large enough effect; inconclusive = small, poorly fitted or top-dose-only effect, or another doubt; inactive = no such curve, though single readings can be large; an effect the other way counts as inactive or inconclusive. Potency is the fitted concentration of half-maximal effect.
SMILES,RGS12 GoLoco inh,Anesthetic bind,BRCA1 expr act,ERG-DNA inh
OC1OC[C@@H](O)[C@@H](O)[C@@H]1O (stereo not given in full),.,-7%,.,.
Cc1ccc(C(=O)N/C(=C\c2ccccc2)C(=O)OCc2ccccc2)cc1,12%,-2%,7.9µM*,-1%
COc1ccsc1NC(=O)OCc1ccc(Cl)cc1,.,-11%,13µM*,14%
O=C(N/N=C/c1ccc2c(c1)OCO2)c1ccc2c(c1)OCO2,.,0%,8.9µM*,0%
NC(=O)c1ccsc1NC(=O)c1ccc(S(=O)(=O)N2CCCC2)cc1,-9%,-16%,13µM*,-7%
Cn1nnc2c(NCc3ccccc3Cl)ncnc21,.,-3%,.,-2%
Nc1ccc(/C=C/c2ccnc3ccccc23)cc1[N+](=O)[O-],.,.,56%,.
Cc1ccc(S(=O)(=O)N2CCC(c3nc(-c4cccs4)nc4ccccc34)CC2)cc1,.,.,5%,.
COc1ccccc1-c1nc(COc2ccc(Cl)cc2Cl)no1,1%,-13%,4.5µM*,6%
Cc1cc(OCc2cc(C(=O)N(C)Cc3ccccn3)no2)cc(C)c1Cl,.,?,11µM*,1%
O=c1c2c3c(sc2ncn1/N=C/c1ccco1)CCCC3,12%,?,18%,-6%
S=C(NCc1ccccn1)Nc1ccc(Br)cc1Cl,8%,-11%,11µM*,-8%
COc1ccc([C@H]2Cc3cc(O)cc(O)c3C(=O)O2)cc1O,.,.,10µM*,11%
CN(C)/C=C/C(=O)c1ccc(F)cc1,3%,?,8%,-5%
Cc1cc(S(=O)(=O)NCCN2CCOCC2)c(C)s1,6%,12%,-3%,7%
C=C(C)C1CC=C(C)/C(=N/NC(=O)c2cccs2)C1 (stereo not given),3%,-10%,10µM*,-16%
CCCNc1nc(Nc2ccc([N+](=O)[O-])cc2)nc(N2CCOCC2)n1,.,.,-16%,.
OC[C@H]1OC(O)(CN2CCOCC2)[C@H](O)[C@@H]1O (stereo not given in full),.,-4%,.,.
Cc1ccc(NC(=O)c2ccc(OC(=O)c3ccco3)cc2)cc1,-5%,6%,?,.
O=[N+]([O-])c1cc(/C=N/N2CCOCC2)cs1,.,-2%,2%,32µM*
COC(CNC(=O)c1cccnc1)OC,3%,-3%,42%,-7%
Cc1cc(-c2ccc(N=Nc3cc(S(=O)(=O)O)c4ccccc4c3N)c(C)c2)ccc1N=Nc1cc(S(=O)(=O)O)c2ccccc2c1N,125%,.,.,.
CCc1cccc(NC(=O)Cn2c3[n+](c4ccc(C(F)(F)F)cc42)CCCCC3)c1,14µM*,-13%,-16%,-6%
Cc1ccc(Cn2cc(C(=O)c3ccc4c(c3)OCO4)c(=O)c3cc(C)ccc32)cc1,.,-22%,.,0%
O=C(Nc1ccc2nn(-c3ccccc3)nc2c1)c1cccs1,-9%,42%,4.5µM*,.
SMILES,RGS12 GoLoco inh,Anesthetic bind,BRCA1 expr act,ERG-DNA inh
CCNc1ccc(/C=C/c2ccnc3ccccc23)cc1,.,.,44%,.
CCOC(=O)c1sc(N(Cc2ccccc2)C(=O)CSc2nnc(C3CC3)n2N)nc1C,5%,?,8.9µM*,-8%
CCn1c(=Nc2ccc(N3CCOCC3)cc2)ccc2ccccc21,0%,5%,-33%,-1%
O=C(c1ccco1)n1nc(-c2ccco2)nc1SCc1ccccc1,6%,?,?,-9%
COc1cc(/C=C(\C#N)c2nc3ccc(C)cc3[nH]2)cc([N+](=O)[O-])c1O,15%,?,7.1µM*,-9%
Clc1cccc(CNc2ccn3nc(-c4ccco4)cc3n2)c1,.,.,44%,.
COc1ccc(C2Nc3ccccc3C(=O)N2c2cccc3ccccc23)cc1COc1c(C)cccc1C (stereo not given),.,.,-3%,.
C/C(=N\O)c1ccc2c3c([nH]c2c1)CCCC3,-6%,7%,10µM*,0%
CN(C)CCCN=c1c2ccccc2n(C)c2[nH]c(=O)n(C)c(=O)c12,4%[14.2 µM],.,.,.
COC(=O)Cn1cc(/C=N/NC(=O)COc2cccc3cccnc23)c2ccccc21,9%,-6%,-35%,0%
CC(C)OCCCNC(=O)c1ccc2c(c1)ncn2C1CCCC1,-2%,-6%,11µM*,3%
